KB-V1 MDR tox – KB-V1 MDR subline cytotoxicity; KB-V1 MDR cells viability, CellTiter-Glo, 72 h; Potency, µM (titrated, usually from 46.1 µM), most hits filed as cytotoxic; actives 3.4% (n = 400,000); AID 1347076; also: % is scaled to controls: 0 for no effect and ±100 for the full control effect; nearly all actives have a fitted effect of over 60% in size
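Luminescent ATP read-out (CellTiter-Glo, 10 min) measures survival of drug-selected KB-V1 MDR cells after 72 h, 37 degrees C compound exposure. Medium: phenol-red-free DMEM, 10% FBS. Values from fitted concentration-response curves.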
SW480 rerep – DNA re-replication induction in SW480 cells; actives 1.8% (n = 340,000); SW480 DNA re-replication, Hoechst DNA content imaging, 48 h; Potency, µM (highest dose often 46.1 µM), inactives show at the highest dose re-replication activation, usual class: activators; AID 624297; also: % of control where 0% means no effect; nearly all actives have a fitted effect of over 55% in size
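Treated cells incubate 48 hr (37 C, 5% CO2), are stained 40 min with Hoechst, and nuclear fluorescence is enumerated; a rise in nuclei with high DNA signal marks re-replication.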
MCF10A rereplic – inducers of DNA re-replication in MCF 10A breast cells; MCF 10A DNA re-replication, Hoechst nuclear intensity, 48 h; Potency, µM (series often up to 46.1 µM), for inactives: top-dose activity, positive = re-replication, most hits filed as activators; actives 2.9% (n = 350,000); also: % of control where 0% means no effect; nearly all actives have a fitted effect of over 50% in size
KB-3-1 cytotox – KB-3-1 parental cell cytotoxicity; Potency, µM (doses to about 46.1 µM), actives largely listed as cytotoxic; actives 1.4% (n = 400,000); KB-3-1 viability, CellTiter-Glo ATP luminescence, 72 h; also: % is scaled to controls: 0 for no effect and ±100 for the full control effect; nearly all actives have a fitted effect of over 60% in size
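Cytotoxicity measured as CellTiter-Glo luminescence after 72 h at 37 C. Compound titrations were pinned onto drug-naive KB-3-1 parental adenocarcinoma cells grown in DMEM with 10% FBS, and normalized data fitted to concentration-response curves.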
ELG1 repair inh – blocks ELG1-dependent DNA repair in HEK293T cells; actives 2.3% (n = 330,000); HEK293T ELG1-luciferase reporter, luminescence, 16 h; DNA damage induced by 5-fluorouridine; Potency, µM (top dose mostly 46.1 µM), inactives show at the highest dose activity change, negative = inhibition, hits mostly inhibitors; also: % is scaled to controls: 0 for no effect and ±100 for the full control effect; nearly all actives have a fitted effect of over 55% in size
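In this reporter screen, reduction of luminescence relative to DMSO vehicle indicated activity. Compounds and 5-fluorouridine were added together to 2,000 cells per well, incubated for 16 hr at 37 °C, then developed with ONE-Glo.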
Numbers without * were called inactive. In the library only some 8.2% were active in any assay of this set; here they are far more common. Calls follow the shape of the dose curve; as a rule, active = well fitted curve in the direction sought with a large enough effect; inconclusive = small, poorly fitted or top-dose-only effect, or another doubt; inactive = no such curve, though single readings can be large; an effect the other way counts as inactive or inconclusive. Potency is read from the fitted curve at half-maximal effect.

O=C(CSc1nc2ccccc2c2nc(-c3ccccc3)nn12)Nc1ccc(F)cc1 was read as KB-V1 MDR tox inactive and KB-3-1 cytotox inactive.
For CCOc1ccc(Nc2cc(C)nc(-n3nc(C)cc3C)n2)cc1 the results were KB-V1 MDR tox inconclusive, SW480 rerep inconclusive, MCF10A rereplic inconclusive, KB-3-1 cytotox 0.41µM* and ELG1 repair inh inconclusive.
Screening COc1nc(N)c(C#N)c(-c2ccc(N(C)CCC#N)cc2)c1C#N returned KB-V1 MDR tox inconclusive, SW480 rerep 15%, MCF10A rereplic 18µM*, KB-3-1 cytotox inactive and ELG1 repair inh 16µM*.
Screening Cc1noc(NS(=O)(=O)c2ccc(NC(=O)CSc3nc4c(cc3C#N)CCCCC4)cc2)c1C returned KB-V1 MDR tox inactive, SW480 rerep 18%, MCF10A rereplic 21µM*, KB-3-1 cytotox inactive and ELG1 repair inh 26%.
O=c1c2c3c(sc2n(Cc2cc(=O)n4ccccc4n2)c(=O)n1-c1ccc(Cl)cc1)CCC3 was read as KB-V1 MDR tox inactive and KB-3-1 cytotox inactive.
Screening Cc1sc(NC(=O)C2CC(=O)N(Cc3ccco3)C2)nc1-c1ccccc1 (centres undefined) returned KB-V1 MDR tox inactive and KB-3-1 cytotox inactive.
O=C(Nc1sc2c(c1C(=O)O)CCC2)c1cccs1 was read as KB-V1 MDR tox 23µM*, SW480 rerep 3%, MCF10A rereplic 1%, KB-3-1 cytotox inconclusive and ELG1 repair inh inconclusive.
`Cc1ccc(N=Nc2ccc(O)c3ncccc23)cc1C` gave KB-V1 MDR tox inactive, SW480 rerep inconclusive, MCF10A rereplic 8%, KB-3-1 cytotox inconclusive and ELG1 repair inh inconclusive.
COc1ccc(OC)c(C(=O)/C=C/c2cccnc2)c1 was read as KB-V1 MDR tox inconclusive, SW480 rerep 21µM*, MCF10A rereplic 12µM*, KB-3-1 cytotox inconclusive and ELG1 repair inh inconclusive.
`Oc1cc(OCc2ccccc2)ccc1-c1[nH]ncc1-c1ccccc1` gave KB-V1 MDR tox inactive, SW480 rerep 1%, MCF10A rereplic 23µM*, KB-3-1 cytotox inactive and ELG1 repair inh 5%.
Screening Cc1ccc2oc(/N=C(\N)NC(=O)C3CC3)nc2c1 returned KB-V1 MDR tox 5.2µM*, SW480 rerep 9.2µM*, MCF10A rereplic inconclusive, KB-3-1 cytotox inconclusive and ELG1 repair inh inconclusive.
`Cc1ncc([N+](=O)[O-])n1Cc1ccc(F)cc1` gave KB-V1 MDR tox inactive, SW480 rerep -1%, MCF10A rereplic -6%, KB-3-1 cytotox inactive and ELG1 repair inh 0%.
Screening COc1cc2c(cc1NC(=O)COc1cc(C)cc(C)c1)oc1ccccc12 returned KB-V1 MDR tox inconclusive and KB-3-1 cytotox inactive.
`Cc1cc(C(=O)N/N=C/c2c3ccccc3cc3ccccc23)n[nH]1` gave KB-V1 MDR tox 18µM*, SW480 rerep inconclusive, MCF10A rereplic 21µM*, KB-3-1 cytotox inconclusive and ELG1 repair inh -22%.
Screening N#C/C(C(=O)NCCc1ccccc1)=C1/N=C(NC(=O)c2cccs2)c2ccccc21 returned KB-V1 MDR tox inactive, SW480 rerep -41%, MCF10A rereplic 8.2µM*, KB-3-1 cytotox inconclusive and ELG1 repair inh inconclusive.
For CC(=O)/C(C#N)=C1\NC(=O)C(Cc2ccc(C)c(Cl)c2)S1 (centres undefined) the results were KB-V1 MDR tox 9.2µM*, SW480 rerep -10%, MCF10A rereplic inconclusive, KB-3-1 cytotox 18µM* and ELG1 repair inh -6%.
For COc1cccc(C2C=C(c3ccc(Br)s3)Nc3ncnn32)c1OC (centres undefined) the results were KB-V1 MDR tox 5.2µM*, SW480 rerep -34%, MCF10A rereplic 0%, KB-3-1 cytotox inconclusive and ELG1 repair inh -15%.
Screening O=C(CCc1nc2ccccc2[nH]1)Nc1ccc2c(c1)OCCO2 returned KB-V1 MDR tox inactive, SW480 rerep -4%, MCF10A rereplic 3%, KB-3-1 cytotox inactive and ELG1 repair inh 18%.
For O=C(N/N=C/C(Br)=C/c1ccccc1)c1cnccn1 the results were KB-V1 MDR tox inactive, SW480 rerep 3.3µM*, MCF10A rereplic 16µM*, KB-3-1 cytotox inactive and ELG1 repair inh 0%.
Screening Cc1cc2cc(C=C(C#N)C#N)c(Cl)nc2cc1C returned KB-V1 MDR tox inactive, SW480 rerep inconclusive, MCF10A rereplic 18µM*, KB-3-1 cytotox inactive and ELG1 repair inh inconclusive.
For Cc1ccc(S(=O)(=O)N2CCC(C(=O)N3CCCCCCC3)CC2)cc1C the results were KB-V1 MDR tox inconclusive and KB-3-1 cytotox inactive.
For CN(C)c1ccc(S(=O)(=O)N(C)C)cc1NC(=O)Cc1cccc2ccccc12 the results were KB-V1 MDR tox inactive, SW480 rerep inconclusive, MCF10A rereplic -1%, KB-3-1 cytotox inactive and ELG1 repair inh inconclusive.
Screening COc1c(Cl)cc(C(=O)Nc2ccccc2-c2ccccc2)cc1Cl returned KB-V1 MDR tox 15µM*, SW480 rerep 7%, MCF10A rereplic inconclusive, KB-3-1 cytotox 21µM* and ELG1 repair inh 10%.
Cc1cccc2cc(C#N)c(SCC(=O)N3CCC(C)CC3)nc12 was read as KB-V1 MDR tox inconclusive, SW480 rerep 2%, MCF10A rereplic 14%, KB-3-1 cytotox inactive and ELG1 repair inh inconclusive.
For COc1ccc(NC(=O)c2cccc(OC(=S)N3CCOCC3)c2)cc1 the results were KB-V1 MDR tox 16µM*, SW480 rerep -7%, MCF10A rereplic -2%, KB-3-1 cytotox inactive and ELG1 repair inh -5%.
For CCn1c(C(=O)N2CCC(C(=O)NCc3ccc4c(c3)OCO4)CC2)cc2sccc21 the results were KB-V1 MDR tox inactive, SW480 rerep -5%, MCF10A rereplic -4%, KB-3-1 cytotox inactive and ELG1 repair inh 7.3µM*.
CCC(=O)N1CCC(C)(C(=O)NCc2cccc(OC)c2)C1 (centres undefined) was read as KB-V1 MDR tox inactive and KB-3-1 cytotox inactive.
O=C(NCCNS(=O)(=O)c1ccccc1Cl)c1cc(OCC(F)(F)F)ccc1OCC(F)(F)F was read as KB-V1 MDR tox inconclusive, SW480 rerep -3%, MCF10A rereplic 15%, KB-3-1 cytotox inactive and ELG1 repair inh 15µM*.
For COc1ccc2cc(C#N)c(SCC(=O)N3CC(=O)Nc4ccccc43)nc2c1 the results were KB-V1 MDR tox inactive, SW480 rerep inconclusive, MCF10A rereplic 21µM*, KB-3-1 cytotox 7.3µM* and ELG1 repair inh inconclusive.
